According to PubChem BioAssay (NCI):
Compounds without any hit were thinned out: in the full panel of roughly 79,000, 15% have a hit. Unmarked numbers belong to inactive results. Calls of active or inactive are those of the source. Rule as the data show it: active = growth inhibition above about 70%; inactive = the rest.

Assay: NCI Yeast Anticancer Drug Screen. Data for the mgt1 strain (AID 153)
Conditions: S. cerevisiae mgt1 mutant growth inhibition, hits give high values
Experimental: Growth inhibition of yeast strains with defined genetic alterations is measured as a screen for potential anti-cancer activity. Selected strains with alterations in DNA damage repair or cell cycle control were exposed to compounds and growth inhibition was measured relative to vehicle treated controls. The strain used in this assay is mgt1

SMILES	growth inhibition (at 1.2 µM)	growth inhibition (at 3.7 µM)	growth inhibition (at 11.0 µM)	growth inhibition (at 33.0 µM)	growth inhibition (at 100.0 µM)
CCNCC(=O)O[C@]1(CC)C(=O)OCc2c1cc1n(c2=O)Cc2cc3ccccc3nc2-1	22%	33%	26%	18%	23%
CC1=C2C(=C[C@@](C)(CO)[C@@H]2O)C(=O)[C@](C)(O)C12CC2	-3%	-1%	0%	2%	0%
C=C[C@H]1CN2CC[C@H]1C[C@@H]2[C@@H](O)c1ccnc2ccccc12	2%	1%	3%	0%	4%
COc1ccc(OC)c(/C=C/[N+](=O)[O-])c1	0%	-2%	2%	23%	100% (active)
CCCCN(CCCC)CC(C(C)=O)C(c1ccccc1)c1c(O)c2ccccc2oc1=O (stereo not given)	1%	2%	3%	0%	-1%
N#Cc1cc(N(CCCl)CCCl)c([N+](=O)[O-])cc1[N+](=O)[O-]	-2%	-8%	-4%	28%	87% (active)
O=P(Oc1ccc(Cl)cc1)(Oc1ccc(Cl)cc1)N1CC1	-6%	-3%	-5%	-4%	49%
CC(=O)O/C(=C1\C[C@H]2[C@@H]3CC=C4C[C@@H](OC(C)=O)CC[C@]4(C)[C@H]3CC[C@]2(C)C1=O)C(F)(F)F	1%	0%	1%	1%	3%
